This is part of a sample that, as a whole, favours compounds with a hit. Of some 83,000 tested, about 20% had one in any assay.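 Interpretation: 100, growth as untreated; towards 0, rising growth inhibition; 0, no net growth; 0 to -100, cell death. Compounds scoring below 10 were considered active.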 Active and inactive are the calls of the source.
Columns and labels:
Experiment in all cases: NCI-60 one-dose screen, 48 h (100 = growth as untreated, 0 = no growth, -100 = all killed)
Conditions in all cases: 10 µM unless noted
NCI-H23 lung = system: NCI-H23 lung
NCI-H226 lung = system: NCI-H226 lung
NCI-H322M lung = system: NCI-H322M lung
HOP-62 NSCLC = system: HOP-62 NSCLC
NCI-H460 lung = system: NCI-H460 lung
HOP-92 NSCLC = system: HOP-92 NSCLC
NCI-H522 lung = system: NCI-H522 lung
A549/ATCC NSCLC = system: A549/ATCC NSCLC
786-0 renal = system: 786-0 renal
COLO 205 colon = system: COLO 205 colon

Measured: growth

Cc1cc(C)c(NC(=O)c2sc3nc4c(cc3c2N)CCCCCC4)c(C)c1
inactive: NCI-H23 lung 81.1% | NCI-H226 lung 75.6% | NCI-H322M lung 99.7% | HOP-62 NSCLC 45.6% | NCI-H460 lung 46.2% | HOP-92 NSCLC 51.3% | A549/ATCC NSCLC 53.2% | 786-0 renal 48.7% | COLO 205 colon 81.5%
active: NCI-H522 lung 4.69%

C=C1C(=O)O[C@H]2[C@H]1CC/C(COC(=O)NCC(=O)Nc1ccc(OC)c(C(N)=O)c1O)=C\CC[C@@]1(C)O[C@@H]21
inactive: NCI-H23 lung 95.6% | NCI-H226 lung 83.3% | NCI-H322M lung 92.2% | HOP-62 NSCLC 85.4% | NCI-H460 lung 97% | HOP-92 NSCLC 14.6% | A549/ATCC NSCLC 86.3% | 786-0 renal 58.7% | COLO 205 colon 10.8%
active: NCI-H522 lung -25.1%

C#C[C@@]1(O)[C@@H](CO)O[C@@H](n2cnc3c(-c4ccccc4)ncnc32)[C@@H]1O
inactive: NCI-H23 lung 101% | NCI-H226 lung 104% | NCI-H322M lung 104% | HOP-62 NSCLC 110% | NCI-H460 lung 112% | HOP-92 NSCLC 105% | NCI-H522 lung 94.8% | A549/ATCC NSCLC 94.1% | 786-0 renal 98.8% | COLO 205 colon 109%

C=C1C(=O)O[C@H]2[C@H]1CC/C(COC(=O)n1ccnc1)=C\CC[C@@]1(C)O[C@@H]21
inactive: NCI-H23 lung 91.1% | NCI-H226 lung 92.4% | NCI-H322M lung 113% | HOP-62 NSCLC 92.5% | NCI-H460 lung 104% | HOP-92 NSCLC 94.4% | NCI-H522 lung 31.9% | A549/ATCC NSCLC 93% | 786-0 renal 102% | COLO 205 colon 64.6%

COc1ccc2nc3nc4ccc[nH]c4cc3c2c1
inactive: NCI-H23 lung 73.9% | NCI-H226 lung 91.6% | NCI-H322M lung 87.6% | HOP-62 NSCLC 87.9% | NCI-H460 lung 73.7% | HOP-92 NSCLC 122% | NCI-H522 lung 84.4% | A549/ATCC NSCLC 91.2% | 786-0 renal 86.2% | COLO 205 colon 97.9%

N#Cc1ccc(N2Cc3cc(Cl)ccc3OC3=C2C(=O)N(Cc2ccccc2)C3=O)cc1
inactive: NCI-H23 lung 10.8% | NCI-H226 lung 100% | NCI-H322M lung 96.3% | HOP-62 NSCLC 59% | NCI-H460 lung 34.7% | A549/ATCC NSCLC 66.3%
active: HOP-92 NSCLC -63.8% | NCI-H522 lung -57.2% | 786-0 renal -82.4% | COLO 205 colon -69.2%

COc1cc(-c2cn(-c3ccc(Cl)c(Cl)c3)c(=O)[nH]2)cc(OC)c1OC
inactive: NCI-H23 lung 92.4% | NCI-H226 lung 93.1% | NCI-H322M lung 69.7% | NCI-H460 lung 96.7% | HOP-92 NSCLC 82% | NCI-H522 lung 74.5% | A549/ATCC NSCLC 89.7% | 786-0 renal 14.4% | COLO 205 colon 105%
active: HOP-62 NSCLC -1.73%

CC(=O)c1c(OCC#N)ccc2c(C)cc(=O)oc12
inactive: NCI-H23 lung 109% | NCI-H226 lung 112% | NCI-H322M lung 113% | HOP-62 NSCLC 94.7% | NCI-H460 lung 103% | HOP-92 NSCLC 108% | NCI-H522 lung 77.3% | A549/ATCC NSCLC 99.9% | 786-0 renal 106% | COLO 205 colon 104%

COc1cc2nc3c(=O)n(-c4ccc(C#N)cc4)cnn3c(=O)c2cc1OC
inactive: NCI-H23 lung 98.3% | NCI-H226 lung 95.1% | NCI-H322M lung 93.3% | HOP-62 NSCLC 102% | NCI-H460 lung 104% | HOP-92 NSCLC 103% | NCI-H522 lung 82.1% | A549/ATCC NSCLC 106% | 786-0 renal 103% | COLO 205 colon 94.3%

O=C1Nc2ccc(Cl)cc2/C1=N/c1nc(-c2ccc(Cl)cc2)cs1
inactive: NCI-H226 lung 36.9% | NCI-H322M lung 48.9%
active: NCI-H23 lung 7.9% | HOP-62 NSCLC -5.13% | NCI-H460 lung -10.2% | HOP-92 NSCLC -13.1% | NCI-H522 lung -12.8% | A549/ATCC NSCLC 7.91% | 786-0 renal -16.2% | COLO 205 colon -51.6%

COc1ccc2[nH]c(-c3ccccc3)c(C=C(C#N)C#N)c2c1
active: HOP-92 NSCLC -7.8% | NCI-H522 lung -18.4%
inactive: NCI-H23 lung 23.4% | NCI-H226 lung 55.1% | NCI-H322M lung 59.1% | HOP-62 NSCLC 37.4% | NCI-H460 lung 15.3% | A549/ATCC NSCLC 37% | 786-0 renal 33.9% | COLO 205 colon 38.2%

Cn1nc(C(F)(F)F)c(-c2cc(C(F)(F)F)cc(C(F)(F)F)c2)c1-c1ccc(OCc2ccc(Cl)cc2)cc1O
inactive: NCI-H226 lung 13.9% | A549/ATCC NSCLC 10.5%
active: NCI-H23 lung 0.56% | NCI-H322M lung 5.67% | HOP-62 NSCLC -9.87% | NCI-H460 lung -10.4% | HOP-92 NSCLC -20.1% | NCI-H522 lung -9.19% | 786-0 renal 2.41% | COLO 205 colon -90.7%

COc1ccc2oc(=O)cc(-c3nc4ccc(N)cc4[nH]3)c2c1
inactive: NCI-H23 lung 84% | NCI-H226 lung 72% | NCI-H322M lung 86.2% | HOP-62 NSCLC 70.8% | NCI-H460 lung 102% | HOP-92 NSCLC 80.2% | NCI-H522 lung 64.1% | A549/ATCC NSCLC 90% | 786-0 renal 96.8% | COLO 205 colon 84.9%

Nc1c(C(=O)Nc2cccc3ccccc23)sc2nc3c(cc12)CCCCCC3
inactive: NCI-H23 lung 47.8% | NCI-H226 lung 70.6% | NCI-H322M lung 48.1% | HOP-62 NSCLC 38.8% | NCI-H460 lung 11.2% | HOP-92 NSCLC 52.9% | A549/ATCC NSCLC 20.1% | 786-0 renal 26.4%
active: NCI-H522 lung -37.1% | COLO 205 colon -2.61%

CNCc1cccc2c1OCCOCCOCCN(CCN1CCOCC1)S(=O)(=O)c1ccc(cc1)-c1cnc(N)c(n1)C(=O)N2
inactive: NCI-H23 lung 42.3% | NCI-H226 lung 78.4% | NCI-H322M lung 49.8% | HOP-62 NSCLC 100% | NCI-H460 lung 30.7% | HOP-92 NSCLC 87.9% | NCI-H522 lung 49% | A549/ATCC NSCLC 46.4% | 786-0 renal 10.6% | COLO 205 colon 22.3%

COc1ccc(C(=O)c2cc(OC)c(OC)c(OC)c2)cc1OC(=O)CCl
active: NCI-H460 lung 8.25% | NCI-H522 lung -12.4%
inactive: NCI-H23 lung 24% | NCI-H226 lung 109% | NCI-H322M lung 44.5% | HOP-62 NSCLC 22% | HOP-92 NSCLC 52.9% | A549/ATCC NSCLC 23% | 786-0 renal 28.7% | COLO 205 colon 16.4%

O=C1NC(SCc2ccc(F)cc2)=N/C1=C/c1cccc(OCc2ccc(Cl)cc2)c1
inactive: NCI-H23 lung 57.6% | NCI-H322M lung 50.3% | HOP-62 NSCLC 45.9% | NCI-H460 lung 11.8% | HOP-92 NSCLC 68% | NCI-H522 lung 67.5% | A549/ATCC NSCLC 26.2% | COLO 205 colon 55.3%
active: NCI-H226 lung -7.92% | 786-0 renal -33.3%

O=C(/C(=C/c1ccc([N+](=O)[O-])cc1)SCc1ccc(Cl)cc1)c1ccc(F)cc1
active: NCI-H522 lung -1.33%
inactive: NCI-H23 lung 57% | NCI-H226 lung 66.7% | NCI-H322M lung 100% | HOP-62 NSCLC 68.7% | NCI-H460 lung 83.1% | HOP-92 NSCLC 80.3% | A549/ATCC NSCLC 80.5% | 786-0 renal 76.9% | COLO 205 colon 48.3%

COc1ccc(-n2cc(COc3ccc4c5ccnc(C)c5n(CC(C)C)c4c3)nn2)cc1
inactive: NCI-H23 lung 61.9% | NCI-H226 lung 52.3% | NCI-H322M lung 88.7% | HOP-62 NSCLC 56.6% | NCI-H460 lung 69.5% | HOP-92 NSCLC 44.9% | NCI-H522 lung 37.3% | A549/ATCC NSCLC 67.1% | 786-0 renal 73.9% | COLO 205 colon 68.6%

N#CC1C(c2ccc(Cl)cc2)=Nc2c(c(-c3ccccc3)nn2-c2ccccc2)C12C(=O)Nc1ccc(Cl)cc12 (stereo not given)
active: HOP-92 NSCLC -8.89%
inactive: NCI-H23 lung 50.7% | NCI-H226 lung 61.5% | NCI-H322M lung 79.2% | HOP-62 NSCLC 57.9% | NCI-H460 lung 22.3% | NCI-H522 lung 55.9% | A549/ATCC NSCLC 27.2% | 786-0 renal 42.9% | COLO 205 colon 51%

C=C(C)[C@@H]1CC[C@]2(C(=O)OCCOCCOCC[P+](c3ccccc3)(c3ccccc3)c3ccccc3)CC[C@]3(C)[C@H](CC[C@@H]4[C@@]5(C)CC[C@H](OC(C)=O)C(C)(C)[C@@H]5CC[C@]43C)[C@@H]12
active: NCI-H23 lung -84.6% | NCI-H226 lung -85.3% | NCI-H322M lung -93.8% | HOP-62 NSCLC -84.9% | NCI-H460 lung -80.5% | HOP-92 NSCLC -87.3% | NCI-H522 lung -75.2% | A549/ATCC NSCLC -88.3% | 786-0 renal -91.6% | COLO 205 colon -75.7%

O=c1[nH]nc(-c2ccc(Br)cc2)c2sc(NC(=S)Nc3ccc(Cl)cc3)nc12
inactive: NCI-H23 lung 84.1% | NCI-H226 lung 94.4% | NCI-H322M lung 95.3% | HOP-62 NSCLC 104% | NCI-H460 lung 102% | HOP-92 NSCLC 92.7% | NCI-H522 lung 94.1% | A549/ATCC NSCLC 102% | 786-0 renal 102% | COLO 205 colon 124%

COc1ccc(-c2[nH]c3ccccc3c2C=C(C#N)C#N)cc1
inactive: NCI-H226 lung 25.8% | NCI-H322M lung 52.1% | HOP-62 NSCLC 32.2% | 786-0 renal 14.9%
active: NCI-H23 lung 2.52% | NCI-H460 lung 6.67% | HOP-92 NSCLC -17.2% | NCI-H522 lung -48.5% | A549/ATCC NSCLC 5.94% | COLO 205 colon -8.28%

CC(=O)c1cnc(-c2ccccc2)nc1CBr
inactive: NCI-H23 lung 87.7% | NCI-H226 lung 92.1% | NCI-H322M lung 102% | HOP-62 NSCLC 94.3% | NCI-H460 lung 98.2% | HOP-92 NSCLC 58.7% | A549/ATCC NSCLC 99% | 786-0 renal 86.3% | COLO 205 colon 36.9%
active: NCI-H522 lung -23.4%

O=C(N/N=C/C[C@@H]1[C@@H](/C=C/[C@@H](O)COc2cccc(Cl)c2)[C@H](O)C[C@@H]1O)c1ccncc1
inactive: NCI-H23 lung 98.2% | NCI-H226 lung 89.3% | NCI-H322M lung 101% | HOP-62 NSCLC 79.4% | NCI-H460 lung 102% | HOP-92 NSCLC 93.7% | NCI-H522 lung 69.9% | A549/ATCC NSCLC 89% | 786-0 renal 105% | COLO 205 colon 113%

Clc1ccc2c(NCCCNC3CCCCC3)ccnc2c1
inactive: NCI-H23 lung 112% | NCI-H226 lung 108% | NCI-H322M lung 101% | HOP-62 NSCLC 91.1% | NCI-H460 lung 104% | HOP-92 NSCLC 80.4% | NCI-H522 lung 107% | A549/ATCC NSCLC 120% | 786-0 renal 68.5% | COLO 205 colon 93.5%
